In the library only some 5% were active in any assay of this set; here they are far more common.
ALR inh = inhibitors of human ALR sulfhydryl oxidase, primary screen, biochemical, H2O2 detection, HRP-luminol luminescence, single point | purified ALR, DTT oxidation | inhibition, % (no concentration beside the values) | 290,000 compounds, 3.8% hits | AID 485317, 2010;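 active = mean replicate inhibition above about 79%, with every replicate also reaching it, limit read from the data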
CHT allo act = CHT positive allosteric modulators, primary screen, cell-based, membrane potential dye, choline EC20 | High affinity choline transporter 1 (Homo sapiens), Q9GZV3 | CHT-expressing cells; stronger effect = higher value; LV-AA mutant CHT in HEK293 cells | B-score at 10 µM | 310,000 compounds, 0.49% hits | AID 488977, 2010;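 active = initial fluorescence not abnormally high and integrated response B-score, plate-corrected, over 3 SD above library mean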
PREPL inh = PREPL enzyme inhibitors, primary screen, biochemical, fluorescence polarization; Prolyl endopeptidase-like (Homo sapiens), Q4J6C6; recombinant PREPL, fluorescence polarization activity-based probe; inhibition, % at 5.96 µM; 320,000 compounds, 0.68% hits; AID 2751, 2010; in the data active = inhibition above about 43%;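 note: 0% = enzyme with DMSO and 100% = wells lacking enzyme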
Target sequence (Q4J6C6 whole entry, looked up): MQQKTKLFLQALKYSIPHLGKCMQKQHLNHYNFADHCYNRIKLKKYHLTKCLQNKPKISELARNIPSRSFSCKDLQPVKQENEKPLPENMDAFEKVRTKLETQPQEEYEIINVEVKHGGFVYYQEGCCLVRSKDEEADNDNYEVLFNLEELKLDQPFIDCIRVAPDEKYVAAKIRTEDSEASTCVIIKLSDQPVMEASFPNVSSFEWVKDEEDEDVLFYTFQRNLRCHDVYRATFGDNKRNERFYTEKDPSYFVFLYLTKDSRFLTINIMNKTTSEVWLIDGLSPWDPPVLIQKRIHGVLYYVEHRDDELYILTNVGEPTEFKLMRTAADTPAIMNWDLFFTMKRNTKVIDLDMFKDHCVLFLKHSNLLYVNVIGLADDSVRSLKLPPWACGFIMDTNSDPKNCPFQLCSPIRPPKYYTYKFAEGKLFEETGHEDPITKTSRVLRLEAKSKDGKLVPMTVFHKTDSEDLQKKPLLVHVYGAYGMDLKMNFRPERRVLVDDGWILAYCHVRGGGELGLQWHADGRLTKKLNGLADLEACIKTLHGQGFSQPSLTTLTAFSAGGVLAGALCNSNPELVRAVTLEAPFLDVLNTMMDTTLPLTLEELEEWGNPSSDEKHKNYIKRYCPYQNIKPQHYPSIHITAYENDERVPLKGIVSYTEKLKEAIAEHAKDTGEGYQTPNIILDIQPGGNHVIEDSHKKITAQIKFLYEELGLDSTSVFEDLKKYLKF
AI-2 QS mod = Vibrio harveyi AI-2 quorum sensing modulators, primary screen, JMH597 strain, luminescence/OD600 ratio. Vibrio harveyi JMH597 AI-2 luminescence/OD600 ratio, 9 h; stronger effect = lower value; strain lacks LuxN and CqsS sensors; 0 = neutral-control median. activity change, % at 7.5 µM. 300,000 compounds, 0.4% hits. AID 2094, 2009; in the data active = activity change below about -75%, passing the limit was not always enough;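 note: luminescence divided by OD600 gain over 9 h not by final OD600 alone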
CHT block = inhibitors of human choline transporter CHT. B-score at 10 µM. CHT-expressing cells, membrane potential dye, choline response; stronger effect = lower value. 310,000 compounds, 0.86% hits;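 active = B-score over 3 SD under the library average, and starting fluorescence ratio not unusually high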;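 note: choline stimulus applied at its EC90 after an EC20 pre-addition; B-score computed on integrated fluorescence ratio after choline addition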
The depositor's hits bear a star; i = inactive; · = no result shown.

SMILES | ALR inh | CHT allo act | PREPL inh | AI-2 QS mod | CHT block
CC(C)CCOCC(O)CCC(=O)NNC(=S)Nc1ccccc1 (stereo not given) | 55.3 | i | -11.5 | 13.0 | i
Cc1[nH]c2ccccc2c1SCc1ccccc1 | 99.2* | i | 19.1 | 2.7 | i
COc1ccc(-c2cc(-c3nnc(COC(=O)c4ccncc4)o3)c3ccccc3n2)cc1OC | -5.2 | i | -8.1 | 13.8 | i
O=C(c1ccc(Cl)cc1)N(Cc1ccccc1F)N1C(=O)CCCC1=O | -0.8 | i | -11.4 | 0.5 | i
O=C(COC(=O)c1ccc([N+](=O)[O-])s1)c1ccc[nH]1 | -21.4 | · | 19.1 | · | ·
COc1ccc(NC(=O)CSc2ccc(F)cc2)cc1S(=O)(=O)N1CCCCC1 | -1.6 | i | 3.0 | 17.3 | i
O=C(NCCCN1CCCC1=O)c1ccc(NS(=O)(=O)c2cccc([N+](=O)[O-])c2)cc1 | -6.3 | i | 4.6 | 19.2 | i
O=C(CN1CCN(c2ccc(F)cc2)CC1)c1cccs1 | 8.2 | i | 14.4 | 17.4 | i
COc1ccc(S(=O)(=O)Nc2ccc(NC(C)=O)cc2)cc1 | -39.4 | i | 8.9 | 29.1 | i
CC(=O)c1ccc(NC(=O)c2ccc([N+](=O)[O-])o2)cc1 | -32.8 | i | · | -91.4* | i
COc1cccc(N2C(=O)C3CCCN3C2c2ccc(N(C)C)cc2)c1 (stereo not given) | 95.5* | i | 7.3 | -7.4 | i
Cc1ccsc1/C=N/NC(=O)c1nnn(-c2nonc2N)c1CN(C)c1ccccc1 | 0.3 | i | 4.4 | 22.1 | i
COc1ccc(-c2c(-c3ccc(O)cc3O)n[nH]c2C)cc1OC | 88.4* | i | 19.4 | 19.0 | i
COc1ccc(C2c3[nH]c4ccccc4c3C[C@H]3C(=O)N(CCCO)CC(=O)N23)c(OC)c1 (stereo not given in full) | 98.8* | i | -2.2 | 8.8 | i
O=C(N/N=C/c1ccc(O)cc1O)C(=O)N/N=C/c1ccc(O)cc1O | 2.9 | i | 17.1 | -85.8* | i
Cc1cc(C)c(C(=O)N(C)C2CCCN(Cc3ccccc3F)C2)o1 (stereo not given) | -2.4 | i | 1.2 | -0.3 | i
N/C(=N\OC(=O)/C=C/c1ccccc1)c1ccccc1 | 1.1 | i | 4.0 | -17.7 | i
CCn1c(N2CCC(Cc3ccccc3)CC2)nc2c1c(=O)[nH]c(=O)n2C | -8.7 | i | 57.1* | 25.9 | i
Oc1ccc(C=Nc2ccccc2-c2nc3ccccc3[nH]2)c(O)c1 | 82.1* | i | 6.9 | 4.9 | i
O=C(Nc1ccc(Nc2ccccc2)cc1)C1CC1 | 99.7* | i | 17.8 | -64.4 | i
O=C(Cc1ccc(Br)cc1)c1ccc(O)cc1O | 47.7 | i | 6.2 | -67.0 | -6.74*
CCOC(=O)c1oc2ccccc2c1CN1CCN(c2ccccc2)CC1 | 94.0* | i | -0.9 | 7.6 | i
CC(=O)Nc1ccc(SCC(=O)Nc2sccc2C#N)cc1 | 98.8* | i | -16.4 | 21.3 | i
Cc1nnc(SCC(=O)Nc2nc(-c3ccc(F)cc3)cs2)[nH]c1=O | 98.9* | i | -0.9 | 21.8 | i
c1ccc(CNc2nc(N3CCN(Cc4ccccc4)CC3)nc3ccccc23)cc1 | -9.1 | i | 12.5 | 22.6 | i
SMILES | ALR inh | CHT allo act | PREPL inh | AI-2 QS mod | CHT block
S=c1nccc(-c2ccc3c(c2)CCO3)[nH]1 | 98.0* | i | -4.5 | 11.0 | i
O=C(CCCCl)Nc1nc(-c2ccc3c(c2)OCCO3)cs1 | -14.9 | i | 1.4 | 10.8 | i
COc1ccc2[nH]cc(/C=N/NS(=O)(=O)c3ccc(C)cc3)c2c1 | · | i | 9.3 | -0.2 | i
CNc1sc(C(=O)c2ccc(F)cc2)c(N)c1-c1nc2ccccc2s1 | 90.7* | i | 30.4 | -7.7 | i
O=C(Nc1ccccc1N1CCOCC1)c1cc(F)cc(F)c1 | · | i | 9.5 | 9.2 | i
COc1ccc(-c2nc(CSCC(=O)NCCC3=CCCCC3)c(C)o2)cc1OC | 100.3* | i | 1.4 | 24.9 | i
CCc1c(O)nc(SCC(=O)Nc2ccccc2C)[nH]c1=O | 99.1* | i | -3.7 | · | i
COc1ccc2c(/C=N/NS(=O)(=O)c3ccc(C)cc3)c[nH]c2c1 | 89.3* | i | 6.2 | 0.7 | i
O=C(N/N=C\c1ccc(-c2ccccc2[N+](=O)[O-])o1)C1COc2ccccc2O1 (stereo not given) | 75.4* | i | 24.8 | 11.1 | i
CN(C)S(=O)(=O)c1cccc(NC(=S)NCCCn2ccnc2)c1 | -10.4 | i | 1.0 | 13.4 | i
O=C(NNC(=S)Nc1ccc(Cl)cc1)c1cccs1 | 96.8* | i | 1.3 | 26.3 | i
Fc1cccc(CSc2ccc(-c3ccco3)nn2)c1 | 49.7 | i | 1.6 | -51.1 | i
CC(C)(C)C1CCC(=NNc2nc3ccccc3[nH]2)CC1 (stereo not given) | 98.0* | i | 22.8 | 27.5 | i
O=C(CCN1C(=O)/C(=C/c2ccccc2)SC1=S)NCCCN1CCOCC1 | 2.8 | i | -15.3 | · | i
CC(=O)NNc1nc(-c2ccc(NC(C)=O)cc2)cs1 | 98.6* | i | 3.6 | 18.1 | i
CN(C)CCCn1c(=S)[nH]c2sc3c(c2c1=O)CCCC3 | 98.9* | i | 34.8 | 16.1 | i
Cc1ccc2nc(N(CCCN(C)C)C(=O)c3ccc(S(=O)(=O)N4CCCCCC4)cc3)sc2c1 | -23.6 | i | -4.1 | 3.1 | -5.47*
O=C(CSc1ncn[nH]1)NCc1ccccc1Cl | -3.3 | i | 2.0 | 9.0 | i
COc1cc2c(cc1OC)C(NC(=O)c1ccc(C)cc1)CC2=O (stereo not given) | -3.7 | i | 5.0 | 23.2 | i
Cc1cccc(C)c1N1CCN(c2n[nH]c(N)n2)CC1 | 96.2* | i | -2.0 | 6.2 | i
Cc1c(OCC(=O)NCC(O)c2ccccc2)ccc2c3c(c(=O)oc12)CCCC3 (stereo not given) | -0.5 | i | 2.3 | 1.6 | i
CC1=C(C(=O)NC(C)c2ccccc2)C2(CCC(C)CC2)OC1=O (stereo not given) | · | i | -5.2 | 8.5 | i
CCOC(=O)c1c(CN2CCN(c3ccccc3)CC2)oc2ccc(O)cc12 | 71.1 | i | 12.2 | 17.8 | i
CN(C)c1ccc(CN(C(=O)c2cc3ccccc3oc2=O)C2CCS(=O)(=O)C2)cc1 (stereo not given) | 89.0* | i | 3.3 | 22.4 | i
O=S(=O)(NCC(O)c1ccccc1)c1cc(Cl)sc1Cl (stereo not given) | -7.8 | i | -6.2 | 7.0 | i
SMILES | ALR inh | CHT allo act | PREPL inh | AI-2 QS mod | CHT block
Cn1ccnc1SCC(=O)c1c[nH]c2ccccc12 | 96.2* | i | -6.4 | 1.6 | i
CCCCN(C(=O)CSCC(=O)Nc1ccc(C)cc1)c1c(N)n(CC(C)C)c(=O)[nH]c1=O | -4.7 | · | 7.3 | · | ·
CC(=O)c1cccc(NC(=O)Nc2cccs2)c1 | 96.5* | i | 17.7 | -0.2 | i
Cc1cccc(C(=O)Nc2ccc(N3CCN(C(=O)c4ccco4)CC3)cc2)c1 | 10.1 | i | 1.9 | 6.2 | i
CC(C)(O)c1cc2ccc(C#CCCN3C(=O)c4ccccc4C3=O)cc2c(=O)o1 | 2.4 | · | 9.9 | · | ·
O=c1c(O[C@@H]2O[C@H](CO)C(O)C2O)c(-c2ccc(O)c(O)c2)oc2cc(O)cc(O)c12 (stereo not given in full) | 99.6* | · | 28.1 | · | ·
COc1ccc(-n2cnnc2SCC(=O)Nc2cccc(S(=O)(=O)N3CCCCC3)c2)cc1 | -4.6 | i | 7.5 | 31.9 | i
CC(C)(C)NCCOCCOc1ccccc1-c1ccccc1 | · | i | 12.6 | 5.0 | i

Bioassay records from PubChem BioAssay.
